The panel holds about 79,000 compounds, 15% with a hit somewhere; the sample as a whole holds those more often. A number with no mark means an inactive call. Activity calls are given as the source filed them. Rule as the data show it: active = growth inhibition above about 70%; inactive = the rest.
assay: NCI Yeast Anticancer Drug Screen. Data for the sgs1 mgt1 strain (AID 161);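 also: 0% = growth of cultures given vehicle only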; conditions: S. cerevisiae sgs1 mgt1 strain, at 50.0 µM (retest, dose inferred, filed as 5.0), stronger effect = higher value
Summary of the method: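 Test agents were incubated with a DNA-repair-mutant yeast strain. Growth was then read and compared against vehicle-treated controls.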

| Compound | growth inhibition |
| --- | --- |
| CC1=CC2OC3CC4OC(=O)/C=C/C=C/C(C(C)O)OCC(=O)C(C)CC(=O)OCC2(CC1)C4(C)C31CO1 (stereo not drawn) | 98% (active) |
| Cc1cc(=O)oc2c3c(ccc12)OC(c1ccc(Br)cc1)CC3=O (stereo not drawn) | 20% |
| OCC(O)C(O)C(O)/C=N\Nc1ccccc1 (stereo not drawn) | 15% |
| CN(C)Cc1ccc2[nH]c3c(c2c1)CCCC3 | 90% (active) |
| CC(C)CCCC(C)C1CCC2C3CC=C4OC(=O)CCC4(C)C3CCC12C (stereo not drawn) | 93% (active) |
| CC(C(=O)c1ccc2cc(Br)c3ccccc3c2c1)N(C)C (stereo not drawn) | 100% (active) |
| O=[N+]([O-])c1ccccc1SCc1ccccc1 | 49% |
| C(=P(c1ccccc1)(c1ccccc1)c1ccccc1)[P+](c1ccccc1)(c1ccccc1)c1ccccc1 | 99% (active) |
| CCOC(=O)N1CCN(C(=S)N/N=C(\C)c2ncccn2)CC1 | 99% (active) |
| CCC1(C)C(C#N)(C#N)C1(C#N)C#N | 66% |
| Cc1ccccc1C(O)(c1ccccc1C)C1(O)CCN(C)CC1 | -10% |
| Oc1c(C(Nc2ccccn2)c2ccccc2)ccc2cccnc12 (stereo not drawn) | 96% (active) |
| Cc1ccc(C(CN(C)C)C(=O)c2ccccc2)cc1C (stereo not drawn) | 93% (active) |
| COC(=O)/C=C(\NC1CC(OC2C[C@](O)(C(C)=O)Cc3c(O)c4c(c(O)c32)C(=O)c2c(OC)cccc2C4=O)OC(C)C1O)C(=O)OC (stereo partly drawn) | 97% (active) |
| CC1(C)C/C(=N/NC(N)=S)C(=NO)/C(=N\NC(N)=S)C1 | 61% |
| Cc1cc2c(c(C(N)=O)c1C)-c1cccc(F)c1C2=O | 20% |
| CN(C)c1ccc(/C=C(\C#N)c2cccc(Cl)c2)cc1 | 12% |
| Cc1ccc(S(=O)(=O)NNc2nc(N(C)C)nc(N(C)C)n2)cc1 | 13% |
| CC(NNC(=S)NCc1ccccc1)c1cc2ccccc2cn1 (stereo not drawn) | 91% (active) |
| COc1ccc(Cc2c(-c3ccc(C)cc3)n[nH]c(=O)c2C2C(=O)N(c3ccccc3)N=C2c2ccccc2)cc1 (stereo not drawn) | 97% (active) |

| Compound | growth inhibition |
| --- | --- |
| CC1(c2ccccc2)OC(=O)C=CC1=O (stereo not drawn) | 97% (active) |
| CC1CCC(C)(C)c2cc([N+](=O)[O-])cc([N+](=O)[O-])c21 (stereo not drawn) | 99% (active) |
| CC1(C)CC(=O)C(/C=N/c2nc(-c3cccc([N+](=O)[O-])c3)cs2)=C(O)C1 | 99% (active) |
| O=[N+]([O-])C(=C1Nc2ccccc2N1)C(Cl)=C(Cl)Cl | 22% |
| COc1ccc2c(c1)C1(C)CCCC(C)(C(=O)O)C1C(Br)C2=O (stereo not drawn) | 97% (active) |
| COc1cc(NCC(C)(O)CN2CCC(C)CC2C)c2ncccc2c1 (stereo not drawn) | 61% |
| ClC/C=C/c1ccccc1 | 15% |
| O=C(c1ccc(O)c(Br)c1)c1cc(Br)ccc1O | 98% (active) |
| COc1ccc(OP2(Oc3ccc(OC)cc3)=NP(Oc3ccc(OC)cc3)(Oc3ccc(OC)cc3)=NP(Oc3ccc(OC)cc3)(Oc3ccc(OC)cc3)=NP(Oc3ccc(OC)cc3)(Oc3ccc(OC)cc3)=N2)cc1 | 28% |
| COc1ccccc1NC(=O)CSC(N)=O | 24% |
| Cc1ccc(N=C(N)Nc2ccc(C)cn2)nc1 | 69% |
| FC(F)(F)c1nc(Cl)nc2nc[nH]c12 | -10% |
| O=[N+]([O-])c1ccccc1CC(c1c[nH]c2ccccc12)c1c[nH]c2ccccc12 | 70% (active) |
| O=C(O)C1CCCCC1.[Ag] | 99% (active) |
| CC(C)c1ccc(O)c(O)c(=O)c1 | 44% |
| CC(C)(C)c1ccc(Sc2ncnc3ccccc23)cc1 | 89% (active) |
| CC(C)NC(=O)CN1C(=O)NC(C)(c2ccccc2)C1=O (stereo not drawn) | 11% |
| COc1cccc(N2CCN(CC(O)COc3cc4c(c5c3CCCC5)CCCC4)CC2)c1 (stereo not drawn) | 95% (active) |
| CC(CCN)(CCN)[N+](=O)[O-] | 27% |

same assay, conditions: S. cerevisiae sgs1 mgt1 strain, at 50.0 µM, stronger effect = higher value

| Compound | growth inhibition |
| --- | --- |
| CC1=CC2OC3CC4OC(=O)/C=C/C=C/C(C(C)O)OCC(=O)C(C)CC(=O)OCC2(CC1)C4(C)C31CO1 (stereo not drawn) | 91.8% (active) |
| Cc1cc(=O)oc2c3c(ccc12)OC(c1ccc(Br)cc1)CC3=O (stereo not drawn) | 6.8% |
| OCC(O)C(O)C(O)/C=N\Nc1ccccc1 (stereo not drawn) | 39.5% |
| CN(C)Cc1ccc2[nH]c3c(c2c1)CCCC3 | 43.7% |
| CC(C)CCCC(C)C1CCC2C3CC=C4OC(=O)CCC4(C)C3CCC12C (stereo not drawn) | 76.2% (active) |
| CC(C(=O)c1ccc2cc(Br)c3ccccc3c2c1)N(C)C (stereo not drawn) | 99.2% (active) |
| O=[N+]([O-])c1ccccc1SCc1ccccc1 | 54.7% |
| C(=P(c1ccccc1)(c1ccccc1)c1ccccc1)[P+](c1ccccc1)(c1ccccc1)c1ccccc1 | 99.3% (active) |
| CCOC(=O)N1CCN(C(=S)N/N=C(\C)c2ncccn2)CC1 | 99.4% (active) |
| CCC1(C)C(C#N)(C#N)C1(C#N)C#N | 97.8% (active) |
| Cc1ccccc1C(O)(c1ccccc1C)C1(O)CCN(C)CC1 | 96.2% (active) |
| Oc1c(C(Nc2ccccn2)c2ccccc2)ccc2cccnc12 (stereo not drawn) | 95.5% (active) |
| Cc1ccc(C(CN(C)C)C(=O)c2ccccc2)cc1C (stereo not drawn) | 36.3% |
| COC(=O)/C=C(\NC1CC(OC2C[C@](O)(C(C)=O)Cc3c(O)c4c(c(O)c32)C(=O)c2c(OC)cccc2C4=O)OC(C)C1O)C(=O)OC (stereo partly drawn) | 97.7% (active) |
| CC1(C)C/C(=N/NC(N)=S)C(=NO)/C(=N\NC(N)=S)C1 | 77.4% (active) |
| Cc1cc2c(c(C(N)=O)c1C)-c1cccc(F)c1C2=O | 37.6% |
| CN(C)c1ccc(/C=C(\C#N)c2cccc(Cl)c2)cc1 | 10.8% |
| Cc1ccc(S(=O)(=O)NNc2nc(N(C)C)nc(N(C)C)n2)cc1 | 5.5% |
| CC(NNC(=S)NCc1ccccc1)c1cc2ccccc2cn1 (stereo not drawn) | 86.9% (active) |
| COc1ccc(Cc2c(-c3ccc(C)cc3)n[nH]c(=O)c2C2C(=O)N(c3ccccc3)N=C2c2ccccc2)cc1 (stereo not drawn) | 98.2% (active) |

| Compound | growth inhibition |
| --- | --- |
| CC1(c2ccccc2)OC(=O)C=CC1=O (stereo not drawn) | 99.5% (active) |
| CC1CCC(C)(C)c2cc([N+](=O)[O-])cc([N+](=O)[O-])c21 (stereo not drawn) | 26.2% |
| CC1(C)CC(=O)C(/C=N/c2nc(-c3cccc([N+](=O)[O-])c3)cs2)=C(O)C1 | 99% (active) |
| O=[N+]([O-])C(=C1Nc2ccccc2N1)C(Cl)=C(Cl)Cl | 9.85% |
| COc1ccc2c(c1)C1(C)CCCC(C)(C(=O)O)C1C(Br)C2=O (stereo not drawn) | 84% (active) |
| COc1cc(NCC(C)(O)CN2CCC(C)CC2C)c2ncccc2c1 (stereo not drawn) | 77% (active) |
| ClC/C=C/c1ccccc1 | 61% |
| O=C(c1ccc(O)c(Br)c1)c1cc(Br)ccc1O | 97.8% (active) |
| COc1ccc(OP2(Oc3ccc(OC)cc3)=NP(Oc3ccc(OC)cc3)(Oc3ccc(OC)cc3)=NP(Oc3ccc(OC)cc3)(Oc3ccc(OC)cc3)=NP(Oc3ccc(OC)cc3)(Oc3ccc(OC)cc3)=N2)cc1 | 67.3% |
| COc1ccccc1NC(=O)CSC(N)=O | 92.5% (active) |
| Cc1ccc(N=C(N)Nc2ccc(C)cn2)nc1 | 44.6% |
| FC(F)(F)c1nc(Cl)nc2nc[nH]c12 | -31.4% |
| O=[N+]([O-])c1ccccc1CC(c1c[nH]c2ccccc12)c1c[nH]c2ccccc12 | 82.9% (active) |
| O=C(O)C1CCCCC1.[Ag] | 93.2% (active) |
| CC(C)c1ccc(O)c(O)c(=O)c1 | 93.8% (active) |
| CC(C)(C)c1ccc(Sc2ncnc3ccccc23)cc1 | 89.5% (active) |
| CC(C)NC(=O)CN1C(=O)NC(C)(c2ccccc2)C1=O (stereo not drawn) | 53.5% |
| COc1cccc(N2CCN(CC(O)COc3cc4c(c5c3CCCC5)CCCC4)CC2)c1 (stereo not drawn) | 62.5% |
| CC(CCN)(CCN)[N+](=O)[O-] | -13.6% |
